# PubChem BioAssay (EPA / NIEHS)
# Active and inactive are the calls of the source. Rule for the calls: active = hit-call score of the fitted dose curve at least 0.9, where 1 is the maximum; inactive = score below 0.9.
# Target: Myc proto-oncogene protein (Homo sapiens) (UniProt P01106)
# Experiment: ATG_Myc_CIS: Attagene CIS-FACTORIAL HepG2 Assay for human Myelocytomatosis (Myc) Proto-Oncogene Transcription Factor (AID 2282990)
# Conditions: HepG2, Attagene cis-reporter transcription factor activity; actives raise or lower the signal
# Description: ATG_CIS is a cell-based, multiplexed-readout assay that uses HepG2, a human liver cell line, with measurements taken at 24 hours after chemical dosing in a 24-well plate.ATG_Myc_CIS is one of 52 assay component(s) measured or calculated from the ATG_CIS assay. It is designed to make measurements of mRNA induction, a form of inducible reporter, as detected with fluorescence intensity signals by Reverse transcription polymerase chain reaction (RT-PCR) and Capillary electrophoresis technology.Data from the assay component ATG_Myc_CIS was analyzed into 1 assay endpoint. This assay endpoint, ATG_Myc_CIS, was analyzed with bidirectional fitting relative to DMSO as the negative control and baseline of activity. Using a type of inducible reporter, measures of mRNA for gain or loss-of-signal activity can be used to understand the reporter gene at the transcription factor-level as they relate to the gene MYC. Furthermore, this assay endpoint can be referred to as a primary readout, because this assay has produced multiple assay endpoints where this one serves a reporter gene function. To generalize the intended target to other relatable targets, this assay endpoint is annotated to the dna binding intended target family, where the subfamily is basic helix-loop-helix leucine zipper.
# Human liver HepG2 cells are transiently transfected with multiple reporter transcription units (MRTUs) in 6-well plates using FuGene 6 reagent (Roche; 3 ml FuGene/1 mg DNA). The MRTU constructs are regulated by a cis-regulating element (promoter). […] A major difference between the CIS and TRANS system is that in CIS activities of endogenous TFs are measured, whereas the TRANS assay evaluates changes in activities of exogenous, chimeric NR-Gal4 proteins. […] At the end of 24 hour incubation, total RNA was isolated using TriZol reagent (Invitrogen). The isolated RNA is then reverse-transcribed using oligo(dT) primer and Mo-MLV reverse transcriptase (Invitrogen) with DNAse I (Ambion) treatment for 30 min. The one-tenth of the produced cDNA was amplified by PCR using Taq DNA polymerase (Invitrogen) and two reporter sequence-specific primers. The PCR products were fluorescently labeled by primer extension with 6-arboxyfluorescein (6-FAM) 5'-labeled reporter sequence-specific primer (2 min at 95 C, 20 s at 68 C and 10 min at 72 C) and these products were digested with 5U of HpaI (New England Biolabs) for 2h at 37 C. The fragments were purified using Qiaquick PCR columns (Qiagen), analyzed on an ABI 3130xL genetic analyzer (Applied Biosystems) with peak positions identified by using a set of X-rhodamine (ROX)-labeled MapMarker1000 molecular weight standards (BioVentures). The raw capillary electrophoresis data was processed using Attagraph software (Attagene).
# Sequence of Myc proto-oncogene protein (Homo sapiens) (P01106 whole entry, looked up): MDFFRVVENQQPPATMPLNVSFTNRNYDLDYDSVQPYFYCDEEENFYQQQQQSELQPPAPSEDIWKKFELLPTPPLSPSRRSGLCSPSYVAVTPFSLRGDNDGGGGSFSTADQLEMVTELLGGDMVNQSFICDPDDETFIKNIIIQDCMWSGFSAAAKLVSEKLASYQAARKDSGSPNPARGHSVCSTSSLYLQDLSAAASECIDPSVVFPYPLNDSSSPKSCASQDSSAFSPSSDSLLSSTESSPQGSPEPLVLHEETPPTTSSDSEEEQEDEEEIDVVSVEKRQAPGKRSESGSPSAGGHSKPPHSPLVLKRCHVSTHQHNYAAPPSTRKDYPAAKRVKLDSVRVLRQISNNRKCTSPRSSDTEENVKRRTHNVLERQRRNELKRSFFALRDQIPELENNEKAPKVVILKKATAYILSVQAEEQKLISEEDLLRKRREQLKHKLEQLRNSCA
row,Compound,outcome
1,Nc1cnn(-c2ccccc2)c(=O)c1Cl,inactive
2,OC(c1ccc(Cl)cc1)(c1ccc(Cl)cc1)C(Cl)(Cl)Cl,inactive
3,CN=C=S,inactive
4,CS(=O)(=O)c1ccc(C(=O)C2C(=O)CCCC2=O)c([N+](=O)[O-])c1,inactive
5,Cc1cc(C)nc(Nc2ccccc2)n1,inactive
6,CCCN(CC)CC1COC2(CCC(C(C)(C)C)CC2)O1 (stereo not given),inactive
7,O=C(Nc1ccccc1-c1ccc(Cl)cc1)c1cccnc1Cl,inactive
8,COCC(C)N(C(=O)CCl)c1c(C)csc1C (stereo not given),inactive
9,COC(=O)NS(=O)(=O)c1ccc(N)cc1,inactive
10,Nc1c(Cl)c(Cl)nc(C(=O)O)c1Cl,inactive
11,COC(=O)c1c(C(F)F)nc(C(F)(F)F)c(C2=NCCS2)c1CC(C)C,inactive
12,CC1(C)C(C(=O)OC(C#N)c2cccc(Oc3ccccc3)c2)C1(C)C (stereo not given),inactive
13,N#Cc1c[nH]cc1-c1cccc2c1OC(F)(F)O2,inactive
14,CCNC(=O)NC(=O)C(C#N)=NOC,inactive
15,O=P(O)(O)CCCl,inactive
16,CCOP(=O)(OCC)Oc1nc(Cl)c(Cl)cc1Cl,inactive
17,Cc1nc(N(C)C)nc(OC(=O)N(C)C)c1C,inactive
18,CC(C)Nc1nc(Cl)nc(NC(C)C)n1,inactive
19,CC(C)N1C(=O)c2ccccc2NS1(=O)=O,inactive
20,CC(C)=CC1C(C(=O)OCc2coc(Cc3ccccc3)c2)C1(C)C (stereo not given),inactive

row,Compound,outcome
1,Cc1c(COC(=O)[C@@H]2[C@H](/C=C(\Cl)C(F)(F)F)C2(C)C)cccc1-c1ccccc1,inactive
2,COP(=O)(OC)O/C(C)=C/C(=O)N(C)C,inactive
3,COC(=O)NC(=S)Nc1ccccc1NC(=S)NC(=O)OC,inactive
4,Cc1cnc(C2=NC(C)(C(C)C)C(=O)N2)c(C(=O)O)c1 (stereo not given),inactive
5,COC(=O)N(C(=O)N1CO[C@@]2(C(=O)OC)Cc3cc(Cl)ccc3C2=N1)c1ccc(OC(F)(F)F)cc1,inactive
6,N#CN=C1SCCN1Cc1ccc(Cl)nc1,inactive
7,C=CCOC(=O)C(C)(C)OC(=O)c1cc(-n2c(=O)cc(C(F)(F)F)n(C)c2=O)ccc1Cl,inactive
8,CNC(=O)Oc1cccc2ccccc12,inactive
9,COCc1cnc(C2=NC(C)(C(C)C)C(=O)N2)c(C(=O)O)c1 (stereo not given),inactive
10,Clc1nc(Cl)nc(Nc2ccccc2Cl)n1,inactive
11,COc1cc(OC)nc(NC(=O)NS(=O)(=O)c2ncccc2OCC(F)(F)F)n1,inactive
12,CC1(C)CON(Cc2ccccc2Cl)C1=O,inactive
13,C=C(C)CN(CC)c1c([N+](=O)[O-])cc(C(F)(F)F)cc1[N+](=O)[O-],inactive
14,COc1cc(Cl)c(OC)cc1Cl,inactive
15,CCSC(=O)N1CCCCCC1,inactive
16,CCOc1nc(C(Cl)(Cl)Cl)ns1,inactive
17,CC(C)Oc1cccc(NC(=O)c2ccccc2C(F)(F)F)c1,inactive
18,CN/C(=N\[N+](=O)[O-])NCc1cnc(Cl)s1,inactive
19,CCN(CC)C(=O)C(C)Oc1cccc2ccccc12 (stereo not given),inactive
20,CCOc1nc(F)cc2nc(S(=O)(=O)Nc3c(Cl)cccc3Cl)nn12,inactive
